Source: PubChem
TcdB inh – inhibitors of Clostridioides difficile toxin B glycohydrolase. 0.24% of 350,000 active. P18177. AID 652162. TcdB glycohydrolase enzymatic assay, plate reader. inhibition, % at 9.99 µM; in the data active = inhibition above about 10%
Target sequence (P18177 whole entry, looked up): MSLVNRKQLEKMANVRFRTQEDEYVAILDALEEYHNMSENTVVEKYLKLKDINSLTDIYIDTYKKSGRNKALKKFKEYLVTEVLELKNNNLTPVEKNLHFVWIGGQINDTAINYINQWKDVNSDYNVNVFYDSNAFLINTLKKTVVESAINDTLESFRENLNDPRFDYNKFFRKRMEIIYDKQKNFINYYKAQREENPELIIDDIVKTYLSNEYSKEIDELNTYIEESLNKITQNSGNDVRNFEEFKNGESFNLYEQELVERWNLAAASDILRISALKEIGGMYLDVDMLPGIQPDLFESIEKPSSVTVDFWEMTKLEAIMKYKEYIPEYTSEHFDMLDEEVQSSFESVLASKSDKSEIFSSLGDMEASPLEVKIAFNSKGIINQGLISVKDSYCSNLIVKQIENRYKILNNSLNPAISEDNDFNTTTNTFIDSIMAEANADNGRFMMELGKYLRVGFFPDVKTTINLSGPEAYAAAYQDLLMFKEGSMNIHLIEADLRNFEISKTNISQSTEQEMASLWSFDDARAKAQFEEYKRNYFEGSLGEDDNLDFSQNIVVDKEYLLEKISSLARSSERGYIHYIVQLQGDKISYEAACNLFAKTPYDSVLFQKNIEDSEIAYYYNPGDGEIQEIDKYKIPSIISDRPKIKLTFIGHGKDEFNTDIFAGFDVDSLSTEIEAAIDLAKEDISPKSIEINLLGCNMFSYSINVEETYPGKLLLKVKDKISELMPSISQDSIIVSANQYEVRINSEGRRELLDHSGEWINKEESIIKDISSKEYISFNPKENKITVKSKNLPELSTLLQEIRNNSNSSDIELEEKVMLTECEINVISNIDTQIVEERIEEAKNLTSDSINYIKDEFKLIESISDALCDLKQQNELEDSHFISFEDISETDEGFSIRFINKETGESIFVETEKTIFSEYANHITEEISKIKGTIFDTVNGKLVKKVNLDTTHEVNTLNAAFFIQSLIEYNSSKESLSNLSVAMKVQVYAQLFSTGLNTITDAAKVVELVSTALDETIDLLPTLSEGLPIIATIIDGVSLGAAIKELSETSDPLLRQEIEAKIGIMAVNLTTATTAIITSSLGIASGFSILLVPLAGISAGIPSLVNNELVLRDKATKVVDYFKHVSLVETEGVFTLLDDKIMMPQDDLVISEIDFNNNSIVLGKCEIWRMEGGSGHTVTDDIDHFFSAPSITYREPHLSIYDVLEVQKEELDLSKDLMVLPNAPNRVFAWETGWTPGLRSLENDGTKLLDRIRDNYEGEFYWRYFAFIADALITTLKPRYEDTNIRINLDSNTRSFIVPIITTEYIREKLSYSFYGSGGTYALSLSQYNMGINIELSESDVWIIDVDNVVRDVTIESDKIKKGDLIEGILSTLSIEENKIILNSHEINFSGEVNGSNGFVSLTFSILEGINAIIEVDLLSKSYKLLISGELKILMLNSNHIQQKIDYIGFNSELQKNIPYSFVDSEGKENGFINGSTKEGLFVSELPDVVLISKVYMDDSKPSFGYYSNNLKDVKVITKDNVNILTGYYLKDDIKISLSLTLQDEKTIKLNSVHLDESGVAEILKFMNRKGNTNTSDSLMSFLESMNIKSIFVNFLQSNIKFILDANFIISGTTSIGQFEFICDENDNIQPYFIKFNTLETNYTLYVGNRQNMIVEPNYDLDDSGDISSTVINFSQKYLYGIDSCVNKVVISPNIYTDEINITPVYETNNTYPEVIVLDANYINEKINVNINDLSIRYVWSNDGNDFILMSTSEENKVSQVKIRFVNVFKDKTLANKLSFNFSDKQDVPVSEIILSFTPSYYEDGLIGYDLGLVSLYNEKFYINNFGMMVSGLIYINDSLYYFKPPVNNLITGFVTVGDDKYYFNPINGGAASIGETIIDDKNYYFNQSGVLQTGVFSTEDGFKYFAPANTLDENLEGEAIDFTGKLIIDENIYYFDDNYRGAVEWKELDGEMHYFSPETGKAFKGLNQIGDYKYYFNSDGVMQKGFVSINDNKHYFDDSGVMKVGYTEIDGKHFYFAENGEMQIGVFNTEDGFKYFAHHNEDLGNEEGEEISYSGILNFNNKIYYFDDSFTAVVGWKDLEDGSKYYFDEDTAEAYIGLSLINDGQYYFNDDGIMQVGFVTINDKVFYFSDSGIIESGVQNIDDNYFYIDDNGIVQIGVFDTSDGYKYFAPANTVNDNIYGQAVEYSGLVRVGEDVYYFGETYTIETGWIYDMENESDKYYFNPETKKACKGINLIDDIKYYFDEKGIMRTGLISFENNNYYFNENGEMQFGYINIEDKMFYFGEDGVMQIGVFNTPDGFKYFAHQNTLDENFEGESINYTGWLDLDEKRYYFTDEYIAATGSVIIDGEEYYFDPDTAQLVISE
FadD28 FP inh – inhibitors of Mycobacterium tuberculosis FadD28 bisubstrate binding | 0.22% of 360,000 active | AID 588549 | inhibition, % at 12.5 µM | FadD28 bisubstrate probe binding, fluorescence polarization; in the data active = inhibition above about 8.5%, passing the limit was not always enough
Vc quorum ag-1 – inducers of Vibrio cholerae quorum light production without autoinducers; V. cholerae BH1578 lux reporter, luminescence, 6 h; activation, % at 18.7 µM; 0.16% of 350,000 active; in the data active = activation mostly above about 9.7%, no sharp cut-off
Mtb BioA inh – BioA (M. tuberculosis) enzyme inhibition | purified M. tuberculosis BioA enzyme, plate reader | inhibition, % at 9.99 µM | 0.096% of 360,000 active | AID 602481; in the data active = inhibition above about 40%
Yp Topo-I inh – blocks Yersinia pestis topoisomerase I activity. Y. pestis Topo-I cleavage product accumulation, plate reader. activity, % at 10 µM. 0.064% of 360,000 active. AID 504884; in the data active = activity above about 50%, passing the limit was not always enough
Vc quorum ag-2 – quorum light induction in BH1578 reporter strain | shares compounds with Vc quorum ag-1 | V. cholerae BH1578 lux reporter, luminescence, 6 h | activation, % at 50 µM | 620 tested, under 10 active; call rule not given here
HeLa 24h tox – kills HeLa cells within 24 hours. activity change, negative = cytotoxicity, % at 35 µM. AID 624140. 25 tested, under 10 active. HeLa viability, CellTiter-Glo ATP luminescence. shares compounds with Vc quorum ag-1;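 active = signal drop with fitted half-maximal concentration at or below twice the highest valid dose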
Starred values were filed as active, the others as inactive; i = inactive; nt = not tested or not shown; + = active, no number. Hits are enriched below; roughly 0.58% of the tested compounds scored in any of these assays.

SMILES	TcdB inh	FadD28 FP inh	Vc quorum ag-1	Mtb BioA inh	Yp Topo-I inh	Vc quorum ag-2	others
Cc1cccc(C(=O)NCC(c2cccs2)N2CCOCC2)c1 (stereo not given)	3	-1	14	-3	-3	0
COC(=O)c1sc2ncccc2c1OCc1c(Cl)cccc1Cl	nt	-4	14	8	4	1
CN1[C@@H]2c3ccc(-c4ccncc4)c(=O)n3C[C@H]1[C@H](CO)[C@H]2C(=O)NCCc1ccccc1	1	nt	nt	-1	nt	nt
COc1cccc(-c2ccc3c(c2)O[C@@H](CN(C)C(=O)C2CC2)[C@@H](C)CN([C@H](C)CO)S3(=O)=O)c1	0	nt	nt	1	nt	nt
COCC(=O)Nc1ccc2c(c1)C(=O)N(C)[C@H]1CC[C@H](CC(=O)OC)O[C@@H]1CO2	-1	nt	nt	nt	nt	nt
Cc1ccc(CN2C(=O)CCC2C(=O)NCCN(CC(C)C)CC(C)C)cc1 (stereo not given)	nt	-4	12	nt	19	0
CC(C)NC(=O)c1cnc(Sc2ncc(C(F)(F)F)cc2Cl)n1C	nt	-2	12	1	-4	0
COC(=O)c1ccc(CSc2nnc3c(Cl)cc(Cl)cn23)o1	-1	-3	35*	4	0	3
COc1cccc(NC(=O)N2C[C@H](O)COC[C@H]3O[C@H](CC(=O)NC4CCCC4)CC[C@@H]32)c1	-2	nt	nt	0	nt	nt
CN(C)c1ccc2nc3ccc(=[N+](C)C)cc-3sc2c1	7	2	0	nt	3	nt
COc1ccc(C(=O)O)cc1S(=O)(=O)Nc1cccc(C(F)(F)F)c1	nt	-1	17*	-1	2	0
O=C(COC(=O)c1ccc(Br)cc1)NC1CCCC1	-4	1	131*	0	2	58
CCOC(=O)c1cnc(-n2nc(C)cc2C)nc1N(C)C	nt	-2	12	3	-7	2
CCC(=O)N1CC2(C1)[C@H](c1ccccc1)[C@H](CO)N2Cc1cccc(Cl)c1	-1	nt	nt	nt	nt	nt
COc1ccccc1NC(=O)CN1CCN(c2ccccc2F)CC1	nt	-2	35*	1	2	96
COc1ccccc1NC(=O)COC(=O)c1cc2ccccc2s1	nt	nt	nt	nt	nt	nt	HeLa 24h tox=9
O=C(Nc1ccc(-c2cn3ccsc3n2)cc1)c1ccc(F)c(S(=O)(=O)N2CCOCC2)c1	nt	-3	12	0	13	0
Cc1ccc(C)c(S(=O)(=O)N2CCN(C(=O)c3n[nH]c(=O)c4ccccc34)CC2)c1	0	-4	32*	4	3	323
COc1ccc(Cc2nnc(NC(=O)C3CC(=O)N(c4ccccc4C)C3)s2)cc1OC (stereo not given)	-1	-1	9	0	18	1
CNC(=O)C[C@@H]1CC[C@@H]2[C@H](COc3ccc(NC(=O)c4ccc(OC)cc4)cc3C(=O)N2C)O1	1	nt	nt	1	nt	nt
NS(=O)(=O)c1cc(C(=O)OCC(=O)NC2CCCCCCC2)ccc1Cl	1	-4	14	5	7	0
COc1ccccc1OCc1cc(-c2ccccc2)no1	0	-1	0	nt	21	nt
CC(C)NC(=O)NCC[C@@H]1CC[C@@H](NS(=O)(=O)c2ccccc2)[C@@H](CO)O1	-1	nt	nt	nt	nt	nt
CCn1nnnc1NCc1ccc(N2CCCC2)cc1	nt	-3	nt	0	-4	i	HeLa 24h tox=13
O=C(Cc1ccc(Cl)cc1)NC1CCCCCC1	-6	-1	i	-1	0	nt
SMILES	TcdB inh	FadD28 FP inh	Vc quorum ag-1	Mtb BioA inh	Yp Topo-I inh	Vc quorum ag-2	others
CN(C)c1nc(N)ncc1-c1ccc(Oc2ccccc2)cc1	0	0	53*	0	8	7
CCc1nnc(NC(=O)C2CC(=O)N(c3ccc(C)cc3)C2)s1 (stereo not given)	nt	-2	12	-2	7	0
CCS(=O)(=O)Nc1ccc2c(c1)C(=O)N(C)C[C@@H](OC)[C@@H](C)CN(Cc1ccccn1)[C@@H](C)CO2	0	nt	nt	nt	nt	nt
O=C(C1CCOCC1)N1C[C@H]2[C@@H](c3ccccc31)[C@H](CO)N2C(=O)Cc1ccccc1	1	nt	nt	-4	nt	nt
Cc1ccc(C)c(N(CC(=O)NC2CCCC2)C(=O)c2oc(C(C)(C)C)cc2C)c1	2	-3	-2	1	18	nt
CCCn1nnnc1NCc1ccccc1Cl	1	-3	i	0	-1	nt	HeLa 24h tox=2
COc1ccccc1NS(=O)(=O)c1cccc(C(=O)NCC(c2ccco2)N2CCCCC2)c1 (stereo not given)	0	-2	14	-3	7	0
